Screens from PubChem BioAssay.
In the library only some 4.1% were active in any assay of this set; here they are far more common.
Jurkat NFkB inh: inhibitors of induced NF-kB luciferase reporter, primary screen, TCR NF-kB activation inhibitor project, cell-based, luminescence, uHTS; Jurkat, PMA/ionomycin-induced NF-kB luciferase reporter; inhibition, % at 4 µM; hit rate 0.53% among 330,000; AID 435003, 2010; in the data active = inhibition above about 50%
aSyn UTR inh: MLPCN primary screen, SNCA 5' untranslated region; alpha-synuclein 5'UTR reporter, inhibitor activity; inhibition, % (tested at 7.5 µM); hit rate 0.82% among 300,000; AID 1813, 2009; in the data active = inhibition above about 60%; inconclusive = no clear call, values can overlap the other calls;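 also: H4 neuroglioblastoma cells stably carrying SNCA 5'UTR luciferase fusion; 0% = DMSO wells and 100% = positive control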
Mdm2 MdmX PPI: inhibitors of human Mdm2-MdmX association, primary screen, cell-based, luminescence, split luciferase, SaOS-2, uHTS | SaOS-2 split-luciferase Mdm2/MdmX complementation | Protein Mdm4 (Homo sapiens) + E3 ubiquitin-protein ligase Mdm2 (Homo sapiens), … | inhibition, % at 8 µM | hit rate 3% among 330,000;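 active = inhibition of at least 50% at 8 µM in the primary screen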
KLF5 inh: KLF5 expression inhibitors, primary screen, DLD-1 cells, luminescence; hit rate 0.23% among 290,000; DLD-1 KLF5 promoter-luciferase reporter; inhibition, % at 5 µM;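 active = inhibition above a per-plate limit of that plate's mean compound inhibition plus 3 SD, cut at about 60% in these data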;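 also: 0% = DMSO wells and 100% = LY294002 at 200 µM; higher means less KLF5 promoter-driven luciferase light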
697 NFkB inh: inhibitors of PMA/ionomycin-induced NF-kB reporter, 697 cells, primary screen, B-cell NF-kB inhibitor project, cell-based, luminescence, uHTS | hit rate 0.33% among 330,000 | AID 435022, 2010 | inhibition, % at 4 µM | 697 B-cell NF-kB luciferase reporter, 16 h; in the data active = inhibition above about 35%
Gli-Sufu block: Gli-Sufu pathway antagonists, primary screen, luciferase luminescence, Sufu-KO-LIGHT cells, uHTS; hit rate 0.74% among 340,000; inhibition, % at 5 µM; Sufu-KO-LIGHT fibroblasts, Gli luciferase reporter luminescence;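 active = inhibition above about 55%, limit read from the data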;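 also: 0% = DMSO-treated cells and 100% = wells with medium but no cells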
697 NFkB conf: PMA/ionomycin-induced NF-kB reporter inhibitors, 697 retest, confirmation, B-cell NF-kB inhibitor project, cell-based, luminescence, single concentration; shares compounds with 697 NFkB inh; 697 B-cell NF-kB luciferase, 16 h; inhibition, % at 4 µM; hit rate 35% among 2,000; AID 449746, 2010; in the data active = inhibition mostly above about 28%, no sharp cut-off; inactive = mostly below about 22%
Numbers without * were called inactive; ? = inconclusive; . = not tested or not shown.

SMILES	Jurkat NFkB inh	aSyn UTR inh	Mdm2 MdmX PPI	KLF5 inh	697 NFkB inh	Gli-Sufu block	697 NFkB conf
CC[C@]12c3[nH]c4ccc(OC)cc4c3CCN1C(=O)C(CC(=O)NCCC1=CCCCC1)C[C@@H]2C(=O)N1CCN(C(=O)C2CC2)CC1 (stereo not given in full)	.	.	34	.	9	-2	.
COc1ccccc1OCc1nc(C#N)c(NCCCn2ccnc2)o1	-14	12	8	-7	-25	-11	.
CN(C)c1ccc(C(CNC(=O)c2ccco2)N2CCCC2)cc1 (stereo not given)	-6	2	12	-88	-3	-6	.
Cc1ccc(C)c(OCc2ccc(C(=O)NN)o2)c1	-6	16	21	8	46*	8	32*
N#Cc1ccccc1OCC(=O)Nc1ccccc1C(=O)NC1CC1	12	10	-6	.	14	5	.
COc1ccccc1/C=C1\SC(=S)N(CCC(=O)Nc2nnc(C)s2)C1=O	10	-10	31	-2	51*	-9	29*
Cc1ccc(CNC(=O)c2ccc([N+](=O)[O-])o2)cc1	3	-70	18	1	22	-6	.
CCOc1cc(/C=N/NC(=O)C(=O)NCCCOC(C)C)cc(Br)c1O	5	3	-36	2	-11	-1	.
CCc1sc(C(=O)Nc2cccc(-n3cnnn3)c2)cc1C	23	.	31	.	37*	19	39*
COC(=O)C1=C(C(=O)OC)[C@]2([C@@H]3CC=CCN[C@@H](Cc4ccccc4)C(=O)N3Cc3ccccc3)C=C[C@H]1O2	.	.	.	.	.	19	.
O=C1NC(Cc2ccccc2)c2nc3cc(Cl)ccc3c(=O)n2-c2ccccc21 (stereo not given)	-6	.	28	.	1	.	.
O=C(N/N=C/c1sc(N2CCOCC2)nc1-c1ccccc1)c1ccccc1F	6	15	18	-30	40*	-1	21
CC(C)(C)c1cc(NCc2ccccn2)n2ncc(-c3ccc(Cl)cc3)c2n1	1	17	45	-1	-4	-7	.
O=C(CCCN1C(=O)S/C(=C/C=C/c2ccccc2)C1=O)Nc1ccc(C(=O)O)cc1	25	17	14	-60	49*	-9	49*
CCn1cc(C(=O)NC(C)C23CC4CC(CC(C4)C2)C3)cn1 (stereo not given)	6	20	16	-17	9	6	.
Fc1ccc2c(c1)C(c1ccc(N3CCOCC3)cc1)=NNC(c1cccs1)=N2	7	-25	19	13	-32	2	.
Cc1sc2ncnc(N3CCC(C(=O)Nc4ccc(OC(F)F)c(Cl)c4)CC3)c2c1C	-14	.	27	.	-7	5	.
CC(=O)Nc1ccc2nc(SCC(=O)O)sc2c1	-9	-10	3	-1	36*	5	7
Cc1c(C)n(C)c2ccc(C(=O)NCCCN3CCN(c4ccccc4F)CC3)cc12	-13	31	5	-20	-68	25	.
Cc1nn(C)c(C)c1CN(C)C(=O)c1nn2c(c1Br)NC(c1cccs1)CC2C(F)(F)F (stereo not given)	6	24	8	-16	11	12	.
Cc1ccc2c(c1)c(N=NC(N)=S)c(O)n2Cc1ccccc1	1	23	35	-3	19	11	.
CCN1C(=O)[C@H]2[C@H]3CN=C(SCc4ccc(C)cc4)N3[C@@](C)(C(=O)OC)[C@H]2C1=O	.	.	-24	.	5	7	.
CCOc1ccc(-c2noc(CCC(=O)O)n2)cc1	27	?	8	-21	62*	28	49*
O=C(CSc1nc2c([nH]c3ccccc32)c(=O)n1-c1ccccc1)N1CCOCC1	-29	10	-23	-12	-24	8	.
O=C(O)C1=C(C(=O)Nc2cc(C(F)(F)F)ccc2Cl)CCCC1	-3	-11	0	-10	37*	-10	6
SMILES	Jurkat NFkB inh	aSyn UTR inh	Mdm2 MdmX PPI	KLF5 inh	697 NFkB inh	Gli-Sufu block	697 NFkB conf
CN(C)c1ccc(/C=N/NC(=O)COc2ccccc2)cc1	-25	-32	-3	-39	-5	-23	.
CC1Nc2ncnc(N3CCc4ccccc4C3)c2N(Cc2ccc(Cl)cc2)C1=O (stereo not given)	19	-5	28	.	11	-4	.
CC1CCc2nc(NC(=O)c3ccco3)sc2C1 (stereo not given)	-46	88*	18	-9	-264	-47	-292
COc1ccc(-c2csc(NC(=S)NC(=O)c3cc4ccccc4o3)n2)cc1Br	-1	-1	-4	17	-12	13	.
COc1ccc(-c2noc(CCCC(=O)O)n2)cc1	48	89*	-10	32	74*	43	58*
COc1ccc(C(=O)N[C@H](C(=O)N2CCN(c3ccccc3F)CC2)C(C)C)cc1	-3	21	24	-1	16	-2	.
O=C1c2ccccc2C(=O)N1CSc1ncccn1	-7	-7	21	-12	36*	-3	-9
Cc1ccc(C)c(Nc2nn3c(=O)c4ccc(C(=O)NCc5cccnc5)cc4nc3s2)c1	6	-17	37	8	43*	10	21
CCN(CC(=O)Nc1c(F)cccc1F)C(=O)C1(c2ccccc2)CC1	7	21	1	-35	50*	11	19*
CN(C)CCCN(C(=O)c1ccc(S(=O)(=O)N2CCc3ccccc32)cc1)c1nc2ccc(Cl)cc2s1	-5	?	15	-50	-2	24	.
CSc1ncc(C(=O)Nc2ccccc2)cn1	9	-30	-13	-8	5	-7	.
CN1CCN(S(=O)(=O)c2ccc(NC(=O)c3ccc(F)cc3Cl)cc2)CC1	-9	-7	8	-34	-7	-6	.
CCOc1ccc(-c2nnc(SCC(=O)NC3CC3)o2)cc1	-29	.	-48	.	60*	2	56*
CSc1cccc(NC(=O)c2ccc(NC3=NC4CS(=O)(=O)CC4S3)cc2)c1 (stereo not given)	16	-17	0	-33	7	6	.
CCc1ccc(/C=C2\SC(=S)N(CCC(=O)Nc3cc(C)on3)C2=O)cc1	-3	69*	26	-3	59*	-13	44*
COc1ccccc1C(CC(=O)Nc1ccc(Cl)cc1)c1ccc(OC(C)C)cc1 (stereo not given)	3	9	18	4	26	11	.
c1ccc2c(c1)oc1c(NCCN3CCOCC3)ncnc12	-6	-36	4	-35	10	-3	.
COc1ccc(S(=O)(=O)N2CCCCC2)cc1NC(=O)[C@@H]1CCCN1C(=O)c1cccs1	-9	.	-9	.	-19	1	.
CCn1c(CN2CCN(c3ccc(Cl)cc3)CC2)nc2ccccc21	13	14	27	-10	46*	6	51*
